# Experimental data reported in PubChem BioAssay (NCATS).
# Results filed as inconclusive are left out. A call without a number means that no potency is given here. Active and inactive are the calls of the source. The call rests on the fitted dose curve; in most records, active means well fitted curve in the direction sought with a large enough effect; inconclusive means small, poorly fitted or top-dose-only effect, or another doubt; inactive means no such curve, though single readings can be large; an effect the other way counts as inactive or inconclusive.
# How the values were obtained:
# [1] = qHTS of pediatric cancer cell lines to identify multiple opportunities for drug repurposing: Confirmatory screen for Saos-2 cells (AID 1347127); further: nearly all actives have a fitted effect of over 60% in size; further: potency means the concentration at half of the fitted maximal effect
# In short: (§1)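 Cells (500-1,000/well) in growth media were settled 5 h at 37 degrees C, then given compounds for 48 h. Viability was read as CellTiter-Glo luminescence. Primary runs used MIPE at 11 points (0.78 nM-46 µM) and NPC at 8 points (0.59 nM-46 µM); follow-ups used 11 points.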
# [2] = qHTS of pediatric cancer cell lines to identify multiple opportunities for drug repurposing: Confirmatory screen for OHS-50 cells (AID 1347128);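 further: compound exposure lasted 48 h at 37 degrees C; nearly all actives have a fitted effect of over 55% in size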; further: potency means the concentration at half of the fitted maximal effect
# In short: as §1
# [3] = qHTS of pediatric cancer cell lines to identify multiple opportunities for drug repurposing: Confirmatory screen for SK-N-SH cells (AID 1347129);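 further: cells exposed to compound for 48 h before viability read; nearly all actives have a fitted effect of over 60% in size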; further: potency means the concentration at half of the fitted maximal effect
# In short: as §1
# [4] = test system: Zika virus NS2B-NS3 protease; experiment: Primary screen GU AMC qHTS for Zika virus inhibitors (AID 1347154); further: nearly all actives have a fitted effect of over 70% in size; further: potency means the concentration at half of the fitted maximal effect
# In short: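 Unlinked Zika NS2B hydrophilic domain/NS3 protease domain noncovalent complex (25 nM final) in 10 mM Tris-HCl pH 8.0, 0.01% Tween 20, with AMC peptide substrate. Fluorescence (ex 340, em 450 nm) change over 15 min, room temperature; percent inhibition fitted to 4-parameter Hill equation.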
# [5] = test system: Zika virus NS2B-NS3 protease (unlinked complex); experiment: Primary screen GU Rhodamine qHTS for Zika virus inhibitors: Unlinked NS2B-NS3 protease assay (AID 1347159); further: nearly all actives have a fitted effect of over 60% in size; further: potency means the concentration at half of the fitted maximal effect
# In short: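 Compounds, tested up to 114 microM, were incubated for 15 minutes with 25 nM unlinked NS2B-NS3 protease at pH 8.0. Cleavage of 1.5 microM Rhodamine110 substrate was then followed by fluorescence for 15 minutes.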
# [6] = test system: Zika virus NS2B-NS3 protease (linked construct); experiment: Primary screen NINDS Rhodamine qHTS for Zika virus inhibitors (AID 1347160); further: nearly all actives have a fitted effect of over 55% in size
# In short: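 Percent inhibition, normalized to uninhibited and enzyme-free controls, is fitted to a 4-parameter Hill equation. Fluorescence change comes from a 15-min cleavage of 1.5 microM bis-peptide Rhodamine110 substrate by 25 nM linked NS2B-NS3 at room temperature.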
Compound,Potency [1],Potency [2],Potency [3],Potency [4],Potency [5],Potency [6]
O=C(Nc1cn[nH]c1-c1nc2ccc(CN3CCOCC3)cc2[nH]1)NC1CC1,inactive,inactive,inactive,inactive,inactive,inactive
COc1cccc2c(NCc3ccccc3)nc(-n3c(N)nc4ccccc43)nc12,9.27 µM (active),8.27 µM (active),8.33 µM (active),inactive,50.1 µM (active),inactive
C=C1C(=CC=C2CCC[C@]3(C)[C@@H]([C@H](C)C=C[C@H](C)C(C)C)CC[C@@H]23)C[C@@H](O)C[C@@H]1O,inactive,–,inactive,inactive,–,–
CC1=C(CO)C(=O)O[C@@H]([C@@H](C)[C@H]2CC[C@H]3[C@@H]4C[C@H]5O[C@]56[C@@H](O)C=CC(=O)[C@]6(C)[C@@H]4CC[C@]23C)C1,inactive,–,inactive,inactive,–,–
C=CC(=O)Nc1cccc(Oc2nc(Nc3ccc(N4CCN(C)CC4)cc3)ncc2Cl)c1,2.93 µM (active),5.22 µM (active),2.96 µM (active),inactive,inactive,inactive
C#Cc1cccc(Nc2ncnc3cc(OC)c(OCCCCCCC(=O)NO)cc23)c1,1.35 µM (active),2.4 µM (active),2.41 µM (active),–,–,inactive
NC(=O)Nc1cc(-c2cccc(F)c2)sc1C(=O)N[C@H]1CCCNC1,1.65 µM (active),0.737 µM (active),3.72 µM (active),–,inactive,inactive
Cc1ccc(C(N)=O)cc1Nc1nccc(-c2cn(C(C)C)c3cnccc23)n1,21.4 µM (active),12 µM (active),6.79 µM (active),inactive,inactive,inactive
CC(C)(O)c1cc2nc(-c3cnc(N)nc3)nc(N3CCOCC3)c2s1,1.65 µM (active),2.93 µM (active),0.935 µM (active),inactive,inactive,inactive
CNC(=O)c1ccccc1Nc1nc(Nc2ccc(N3CCOCC3)cc2OC)ncc1Cl,1.47 µM (active),2.93 µM (active),1.18 µM (active),inactive,inactive,inactive
COc1ccc(-n2nc(C(N)=O)c3c2C(=O)N(c2ccc(N4CCCCC4=O)cc2)CC3)cc1,inactive,inactive,inactive,inactive,inactive,inactive
Cc1[nH]nc2ccc(-c3cncc(OC[C@@H](N)Cc4ccccc4)c3)cc12,4.65 µM (active),4.65 µM (active),2.15 µM (active),–,inactive,inactive
Cc1c(CN2CCN(S(C)(=O)=O)CC2)sc2c(N3CCOCC3)nc(-c3cnc(N)nc3)nc12,1.31 µM (active),2.33 µM (active),2.96 µM (active),inactive,inactive,inactive
COc1ccc(OC)c(-c2nnc3ccc(-c4ccc(OC)c(O[C@@H]5CCOC5)c4)nn23)c1,–,6.57 µM (active),–,inactive,–,inactive
CC(C)C[C@H](NC(=O)CNC(=O)c1cc(Cl)ccc1Cl)B(O)O,–,–,0.418 µM (active),inactive,–,–
Cn1c(=O)n(-c2ccc(C(C)(C)C#N)cc2)c2c3cc(-c4cnc5ccccc5c4)ccc3ncc21,–,5.85 µM (active),–,inactive,inactive,–
CC(C)(C)NC(=O)[C@H]1CN(Cc2cccnc2)CCN1C[C@@H](O)C[C@@H](Cc1ccccc1)C(=O)N[C@H]1c2ccccc2C[C@H]1O,–,–,inactive,inactive,–,–
CC=CC1=C(C(=O)O)N2C(=O)[C@H](NC(=O)[C@H](N)c3ccc(O)cc3)[C@@H]2SC1,–,inactive,inactive,inactive,–,–
Cc1ccc2nc(NC(=O)CSc3nc4c(c(=O)n3-c3ccccc3)SCC4)sc2c1,inactive,–,–,–,inactive,inactive
COc1cccc2nc(-c3cccs3)nc(NN3C(=O)C=C(C)C3=O)c12,2.93 µM (active),–,2.96 µM (active),inactive,inactive,inactive
CNC(=O)c1nn(C)c2c1C(C)(C)Cc1cnc(Nc3ccc(N4CCN(C)CC4)cc3)nc1-2,–,5.85 µM (active),1.18 µM (active),inactive,inactive,inactive
CNC(=O)CN1CCC(Oc2cc3c(Nc4cccc(Cl)c4F)ncnc3cc2OC)CC1,–,–,inactive,inactive,inactive,inactive
CC(C)(C)c1cc(NC(=O)Nc2ccc(-c3cn4c(n3)sc3cc(OCCN5CCOCC5)ccc34)cc2)no1,–,16.5 µM (active),20.9 µM (active),inactive,inactive,inactive
COc1cc2c(NC3CCN(C(C)C)CC3)nc(C3CCCCC3)nc2cc1OCCCN1CCCC1,–,–,7.43 µM (active),inactive,inactive,inactive
O=C(C=Cc1cccnc1)NCCCCC1CCN(C(=O)c2ccccc2)CC1,–,inactive,inactive,inactive,–,–
Cc1cn2c(-c3cn[nH]c3)cnc2c(Nc2ccc(C(=O)N3CCNCC3)cc2F)n1,–,16.5 µM (active),7.43 µM (active),inactive,–,inactive
Cc1ccc(C(=O)Nc2ccc(CN3CCN(C)CC3)c(C(F)(F)F)c2)cc1C#Cc1cnc2cccnn12,–,inactive,1.48 µM (active),34.1 µM (active),inactive,inactive
